High-throughput results from PubChem BioAssay.
The list is a sample of the results.
LmPK activator = boosts Leishmania mexicana pyruvate kinase activity. Q27686. purified LmPK, Kinase-Glo ATP luminescence, 1 h. activity change, negative = inhibition, % at 57.5 µM. 290,000 tested, under 10 active. AID 1722; calls by dose curve
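Purified LmPK (0.1 nM) converted ADP (0.1 mM, ~10-fold below Km) plus PEP (0.5 mM, at Km) to ATP over 1 h at room temperature in pH 7.2 imidazole buffer. Generated ATP was read by luciferase luminescence.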
Calls only; n = inactive.

SMILES	LmPK activator
COc1cc([N+](=O)[O-])c(OC)cc1SCc1n[nH]c(=S)n1-c1ccc(F)cc1	n
Cc1ccccc1-n1c(Cc2cccs2)n[nH]c1=S	n
CCOC(=O)C(C(C)=O)c1c(Br)c(O)c(O)c2c(C(=O)c3ccc(C)cc3)coc12 (configuration not stated)	n
Cc1nc(NC(=O)c2cccs2)ccc1Br	n
CC(=O)c1cn(Cc2ccccc2)c(=O)[nH]c1=O	n
